About 83,000 compounds went through this panel and 20% of them were active in at least one assay; those are over-represented in the sample as a whole.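 Results are percent growth after 48 hours of single-concentration exposure. 100 means growth as in untreated cells, lower positive values show inhibition; negative values down to -100 show cell death.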 Values without a mark were called inactive. Active and inactive are the calls of the source. How the source made its calls: active means growth percent below 10; inactive means the rest.
Test system: HL-60(TB) leukemia
Test: NCI-60 one-dose screen, 48 h (100 = growth as untreated, 0 = no growth, -100 = all killed)
Details: 10 µM unless noted

| SMILES | growth |
| --- | --- |
| Cc1ccc2c(n1)C(=O)C(Cl)=C(Nc1cccc(C(C)C)c1)C2=O | 10.3% |
| Cc1c(Cl)cccc1S(=O)(=O)Nc1ccc2c(c1)C(=O)N(C1CCC(=O)NC1=O)C2=O (stereo not given) | -7.01% (active) |
| COc1ccc(/C=N/NC(=O)c2c(N)nn(C)c2Nc2ccccc2)cc1Oc1ccccc1 | 100% |
| COC(=O)c1ccc(NC2=C/C(=N/S(=O)(=O)c3ccc(C(=O)O)cc3)c3ccccc3C2=O)cc1 | -15.9% (active) |
| COc1cc(OC)c(S(=O)(=O)N(CCCl)CCCl)cc1C(=O)/C=C/c1ccc(Cl)cc1 | 49.4% |
| CCC(CC)n1c(=O)c(SC2=NC3C(NN2)N(CC)C(=O)N3CC)c(C(=O)O)c2ccccc21 (stereo not given) | 0.469% (active) |
| Cc1csc(/N=C(N)/N=C(\N)c2cccc(C#N)c2)n1 | 70.8% |
| CNC(=O)c1cc(Oc2ccc3c(c2)sc2nc(-c4ccc(N(C)C)cc4)cn23)ccn1 | 5.28% (active) |
| NS(=O)(=O)c1cccc(Nc2nc(SCC(=O)c3ccc(Br)cc3)nc3ccccc23)c1 | 79.1% |
| CCCC/C(=C\c1ccc(O)c(O)c1)C(=O)NC(Cc1ccccc1)C(=O)C(=O)NCCc1ccc(OC)cc1 (stereo not given) | 92.5% |
| Nc1nc(N)c2c(n1)NC(c1ccccc1)CC(c1ccc(Nc3nc(NCCO)nc(Nc4ccc(Cl)cc4)n3)cc1)=N2 (stereo not given) | 2.55% (active) |
| N#Cc1c(-c2ccccc2)cc(-c2c[nH]c3ccccc23)nc1-c1c[nH]c2ccccc12 | 104% |
| CC(=O)C1=C(C)NC(NNc2ccccc2)=NC1c1ccc([N+](=O)[O-])cc1 (stereo not given) | 88.3% |
| N#C/C(=C\c1cccc2c1OCO2)C(=O)Nc1sc2c(c1C#N)CCCC2 | 105% |
| O=S(=O)(Nc1cc(Cl)c(F)c(Cl)c1)c1ccc(-c2cnc(C3CC3)o2)cc1 | 14.1% |
| Cc1ccc(NC2=C(Cl)C(=O)c3nc(C)ccc3C2=O)c(C)c1 | -14.8% (active) |
| CN1CCN(Cc2ccc(NC(=O)c3cncc(C#Cc4cnc(N)nc4)c3)cc2C(F)(F)F)CC1 | 19.4% |
| CCOC(=O)c1c(NC(=O)c2cccc(C(F)(F)F)c2)sc2c(CN3CCN(C)CC3)c(O)ccc12 | -31% (active) |
| COc1cc(OC)c(C2C(Cl)C(=O)N2Nc2ncnc3ccccc23)cc1OC (stereo not given) | 108% |
| CCN(CC)c1ccc(/C=N/NC(=O)c2ccc(NS(C)(=O)=O)cc2)c(O)c1 | 0.843% (active) |

| SMILES | growth |
| --- | --- |
| CS(=O)(=O)c1ccc(-c2nc3ccccn3c2/C=N/Nc2nc(-c3ccc(Br)cc3)cs2)cc1 | 107% |
| O=S(=O)(NCCCNc1nccc(-c2[nH]c(-c3ccccc3)nc2-c2ccc(Cl)c(O)c2)n1)c1cccc(F)c1 | 35.6% |
| Cc1ccc(C2=Nn3c(nnc3-c3ccccc3)SC2)cc1 | 7.74% (active) |
| C/C(=C(/C)C1CC1CCN(C(=O)c1ccc([N+](=O)[O-])cc1)S(=O)(=O)c1ccc(C)cc1)C1CCCCC1 (stereo not given) | 96.5% |
| COc1ccc(N2C(=O)c3cc(Cl)ccc3NC2SCc2ccccc2)cc1 (stereo not given) | 114% |
| N#Cc1c(NC(=O)c2ccccc2C(F)(F)F)sc2c1CCC(=O)C2 | 3.87% (active) |
| COc1ccccc1NC1=C(Cl)C(=O)c2nc(C)ccc2C1=O | -48% (active) |
| Clc1ccc(Cc2nnc3sc(-c4cccnc4)nn23)cc1 | 97.2% |
| Cc1ccc(-n2cc(/C=C/C(=O)c3ccc(O)cc3)c(-c3ccc(S(C)(=O)=O)cc3)n2)cc1 | 27.5% |
| CCCn1cnc2c(c1=N)C(c1ccc(OC)cc1)c1sc3c(C)cccc3c1O2 (stereo not given) | 0.388% (active) |
| NS(=O)(=O)Oc1ccc2nc(Nc3ccc(F)c(F)c3)ccc2c1 | 71.3% |
| Cc1ccc(-c2cc3nc(C(Cl)Cl)nc(-c4ccccc4)n3n2)cc1 | 55.1% |
| Cc1nc2ncc(-c3ccc4ncnc(NCc5ccccc5)c4c3)cc2[nH]1 | 109% |
| O=C(O)CNS(=O)(=O)c1ccc(Oc2ccc(S(=O)(=O)NCC(=O)O)cc2)cc1 | 91% |
| CSc1ccc(/C(=N/N=C(N)N)c2ccc(Cl)cc2)cc1 | -45.1% (active) |
| COc1cccc(-c2nn(-c3ccccc3)cc2-c2ccnc(N3CCN(C(=O)c4ccccc4)CC3)c2)c1 | 34.8% |
| COc1ccc(NC(=O)CSc2nnc(-c3ccc4nc(-c5ccccc5)[nH]c4c3)o2)cc1 | 101% |
| Cc1ccc(CSC2=C(Cl)CN(c3ccc(Cl)cc3)C2=O)cc1 | 110% |
| Nc1nc(N)c2c(n1)NC(c1ccc(F)cc1)CC(c1ccc(Nc3nc(NCCO)nc(Nc4ccc(Cl)cc4)n3)cc1)=N2 (stereo not given) | -11.4% (active) |
| Cn1ccnc1C(=O)/C=C/c1ccc(C(=O)Nc2ccc(NC(=O)CCNC(=O)c3csc(Br)n3)cc2)cc1 | 41% |

From PubChem BioAssay (NCI)
